# Experimental data: the supplement of paper PMC8728848
# About 410 targets per protein were measured; listed, in parts, are those with the strongest signals and a random draw of the rest.
# Columns and labels:
# Experiment in all cases: glycan array binding signal (z-score within array); higher = stronger binding
# Settings in all cases: glycan notation: IUPAC condensed, linker removed
# [1] = biological target: GlcNAc(b1-3)Gal(b1-4)GlcNAc(b1-3)Gal(b1-4)GlcNAc(b1-2)Man(a1-3)[GlcNAc(b1-3)Gal(b1-4)GlcNAc(b1-3)Gal(b1-4)GlcNAc(b1-2)Man(a1-6)]Man(b1-4)GlcNAc(b1-4)GlcNAc
# In short: (§1)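 The binding signal is a Z-score computed within each array and averaged over linkers. Arrays of the same protein sequence at different concentrations or buffers were also averaged together. Data originate from 3228 arrays in the Consortium for Functional Glycomics database, kept only where the protein sequence was available.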
# [2] = biological target: GlcNAc(b1-3)[GlcNAc(b1-6)]Gal(b1-4)GlcNAc
# In short: as §1
# [3] = biological target: Man(a1-3)[Man(a1-6)]Man(a1-6)[Man(a1-2)Man(a1-3)]Man(b1-4)GlcNAc(b1-4)GlcNAc
# In short: as §1
# Man(b1-4)GlcNAc = biological target: Man(b1-4)GlcNAc
# In short: as §1
# [4] = biological target: Neu5Ac(a2-3)Gal(b1-3)GalNAc
# In short: as §1
# [5] = biological target: Neu5Ac(a2-3)Gal(b1-3)GlcNAc(b1-2)Man
# In short: as §1
# [6] = biological target: Neu5Ac(a2-3)Gal(b1-3)[GlcNAc(b1-6)]GalNAc
# In short: as §1
# Neu5Ac(a2-3)Gal(b1-4)Glc = biological target: Neu5Ac(a2-3)Gal(b1-4)Glc
# In short: as §1
# [7] = biological target: Neu5Ac(a2-3)Gal(b1-4)GlcNAc(b1-2)Man(a1-3)[GlcNAc(b1-4)][Neu5Ac(a2-3)Gal(b1-4)GlcNAc(b1-2)Man(a1-6)]Man(b1-4)GlcNAc(b1-4)GlcNAc
# In short: as §1
# [8] = biological target: Neu5Ac(a2-3)Gal(b1-4)GlcNAc(b1-2)Man(a1-3)[Neu5Ac(a2-3)Gal(b1-4)GlcNAc(b1-2)Man(a1-6)]Man(b1-4)GlcNAc(b1-4)[Fuc(a1-6)]GlcNAc
# In short: as §1
# [9] = biological target: Neu5Ac(a2-3)Gal(b1-4)GlcNAc(b1-3)Gal(b1-4)GlcNAc
# In short: as §1
# [10] = biological target: Neu5Ac(a2-3)Gal(b1-4)GlcNAc(b1-3)Gal(b1-4)GlcNAc(b1-3)Gal(b1-4)GlcNAc(b1-2)Man(a1-3)[Neu5Ac(a2-3)Gal(b1-4)GlcNAc(b1-3)Gal(b1-4)GlcNAc(b1-3)Gal(b1-4)GlcNAc(b1-2)Man(a1-6)]GalNAc
# In short: as §1
# [11] = biological target: Neu5Ac(a2-6)Gal(b1-4)GlcNAc(b1-2)Man
# In short: as §1
# [12] = biological target: Neu5Ac(a2-6)Gal(b1-4)GlcNAc(b1-2)Man(a1-3)[Neu5Ac(a2-6)Gal(b1-4)GlcNAc(b1-2)Man(a1-6)]Man(b1-4)GlcNAc(b1-4)GlcNAc
# In short: as §1
# [13] = biological target: Neu5Ac(a2-6)Gal(b1-4)GlcNAc(b1-2)Man(a1-6)Man(b1-4)GlcNAc(b1-4)GlcNAc
# In short: as §1
# [14] = biological target: Neu5Ac(a2-6)Gal(b1-4)GlcNAc(b1-2)Man(a1-6)[Man(a1-3)]Man(b1-4)GlcNAc(b1-4)GlcNAc
# In short: as §1
# [15] = biological target: Neu5Ac(a2-6)Gal(b1-4)GlcNAc(b1-3)Gal(b1-4)GlcNAc(b1-3)[Neu5Ac(a2-6)Gal(b1-4)GlcNAc(b1-3)Gal(b1-4)GlcNAc(b1-6)]GalNAc
# In short: as §1
# [16] = biological target: Neu5Ac(a2-6)Gal(b1-4)GlcNAc(b1-3)Gal(b1-4)GlcNAc(b1-6)[Gal(b1-3)]GalNAc
# In short: as §1
# [17] = biological target: Neu5Ac(a2-6)Gal(b1-4)GlcNAc6S
# In short: as §1
# [18] = biological target: Neu5Gc(a2-3)Gal(b1-4)GlcNAc(b1-3)Gal(b1-4)GlcNAc(b1-2)Man(a1-3)[Neu5Gc(a2-3)Gal(b1-4)GlcNAc(b1-3)Gal(b1-4)GlcNAc(b1-2)Man(a1-6)]Man(b1-4)GlcNAc(b1-4)GlcNAc
# In short: as §1
binder,measurement,setting,value
"Protein L(A-C2) (Finegoldia magna), Q51912 (protein) ADEPIDLEKLEEKRDKENVGNLPKFDNEVKDGSENPMAKYPDFDDEASTRFETENNEFEEKKVVSDNFFDQSEHPFVENKEETPETPETDSEEEVTIKANLIFANGSTQTAEFKGTFEKATSEAYAYADTLKKDNGEYTVDVADKGYTLNIKFAGKEKTPEEPKEEVTIKANLIYADGKTQTAEFKGTFEEATAEAYRYADALKKDNGEYTVDVADKGYTLNIKFAGKEKTPEEPKEEVTIKANLIYADGKTQTAEFKGTFEEATAEAYRYADLLAKENGKYTVDVADKGYTLNIKFAGKEKTPEEPKEEVTIKANLIYADGKTQTAEFKGTFAEATAEAYRYADLLAKENGKYTADLEDGGYTINIRFAGKKVDEKPEEKEQVTIKENIYFEDGTVQTATFKGTFAEATAEAYRYADLLSKEHGKYTADLEDGGYTINIRFAGKEEPEETPEKPEVQDGYASYEEAEAAAKEALKNDDVNKSYTIRQGADGRYYYVLSPVEAEEEKPEAQNGYATYEEAEAAAKKALENDPINKSYSIRQGADGRYYYVLSPVEAE",glycan array binding signal (z-score),[1],1.91
same,glycan array binding signal (z-score),[2],-0.856
same,glycan array binding signal (z-score),[3],4.98
same,glycan array binding signal (z-score),Man(b1-4)GlcNAc,0.002
same,glycan array binding signal (z-score),[4],0.418
same,glycan array binding signal (z-score),[5],3.79
same,glycan array binding signal (z-score),[6],-0.278
same,glycan array binding signal (z-score),Neu5Ac(a2-3)Gal(b1-4)Glc,0.38
same,glycan array binding signal (z-score),[7],-0.228
same,glycan array binding signal (z-score),[8],2.19
same,glycan array binding signal (z-score),[9],-1.1
same,glycan array binding signal (z-score),[10],3.85
same,glycan array binding signal (z-score),[11],0.253
same,glycan array binding signal (z-score),[12],-0.037
same,glycan array binding signal (z-score),[13],-0.51
same,glycan array binding signal (z-score),[14],0.298
same,glycan array binding signal (z-score),[15],3.89
same,glycan array binding signal (z-score),[16],0.761
same,glycan array binding signal (z-score),[17],-0.725
same,glycan array binding signal (z-score),[18],0.473
